In the library only some 6.2% were active in any assay of this set; here they are far more common.
NR3A LBD binder: NR3A (human) ligand-binding domain modulation | NR3A LBD differential scanning fluorimetry, Tm shift; 0% = protein alone, 100% = glycine-bound protein | Tm shift relative to glycine control, % at 25 µM | 2.5% of 340,000 active;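 active means melting temperature shift of at least 10% of the positive control shift, at one fixed dose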
AHR activator: activates the human aryl hydrocarbon receptor. AHR-responsive luciferase reporter cells, luminescence. 2.5% of 320,000 active. activation, % at 5 µM. P35869; in the data active means activation above about 47%
NTR1 agonist: activates human neurotensin receptor 1; P30989; NTR1-U2OS beta-arrestin-GFP spot imaging, agonist mode; activation, % at 20 µM; 0.17% of 330,000 active; AID 493036;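 active means activation at or above 40% of the spot to cytoplasm intensity ratio, with at least 20 cells analyzed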
H9c2 protect: myocardial damage modulation in H9c2 cells. H9c2 cardiomyocytes, H2O2 injury protection, ATPLite, 2 h. protection from H2O2 cell death, % at 20 µM. 0.63% of 360,000 active. AID 588492;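 active means compounds giving at least 50% protection of heart cells from peroxide-induced death in the single-dose screen, raw or plate-pattern-corrected value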
SUMO Mot1 rescue: blocks SUMOylation pathway, rescuing yeast Mot1-301 growth; AID 2716; 1% of 320,000 active; growth rescue, % at 18.8 µM; S. cerevisiae Mot1-301 growth rescue, ATP luminescence, 38.5C; percent above DMSO median, 100 means doubled;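 active means every valid replicate shows activation above 250% relative to neutral control wells; inactive means the rest, any valid replicate at or below 250%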
AI-2 QS mod: Vibrio harveyi AI-2 quorum sensing modulation. AID 2094. activity change, % at 7.5 µM. 0.4% of 300,000 active. Vibrio harveyi JMH597 AI-2 luminescence/OD600 ratio, 9 h; active compounds read low; strain lacks LuxN and CqsS sensors; 0 = neutral-control median; in the data active means activity change below about -75%, passing the limit was not always enough;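 further: luminescence divided by OD600 gain over 9 h not by final OD600 alone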
Large screens that a line does not name were inactive.

CC(NC(=O)c1ccccc1Cl)c1nnc(SCC(=O)Nc2ccc(C(=O)O)cc2)n1C (stereo unspecified)	NR3A LBD binder 15.8
COc1ccc(CCn2c(=N)c(C(=O)NCCN3CCOCC3)cc3c(=O)n4ccccc4nc32)cc1OC	NR3A LBD binder 15
O=C(Nc1ccc2c(c1)OCO2)C1CCCN1C(=O)Nc1ccccc1 (stereo unspecified)	none
O=C(NCCn1cccn1)C1CCC(=O)N(CCc2cccc(F)c2)C1 (stereo unspecified)	none (no result: AHR activator)
COc1ccccc1NC(=O)c1cc2c(CO)cnc(C)c2oc1=Nc1ccc(OC)c(OC)c1	none
CC1=CC(C)C(COC(=O)CN2CCCCC2)C(C)C1 (stereo unspecified)	NR3A LBD binder 11
CC(=O)c1ccc(NC(=O)Nc2cccnc2)cc1	none (no result: AHR activator)
CSc1ccc(C(O)c2ncc(-c3ccccc3Cl)[nH]2)cc1 (stereo unspecified)	none (no result: NR3A LBD binder, AHR activator, NTR1 agonist, SUMO Mot1 rescue, AI-2 QS mod)
C=CCN(Cc1ccc(OC)c(OC)c1)C(=O)c1cc2cc(F)ccc2[nH]1	AHR activator 47
O=S(=O)(Nc1ccc(O)c2ncccc12)c1ccccc1F	H9c2 protect 60 (no result: NR3A LBD binder, AHR activator, NTR1 agonist, SUMO Mot1 rescue, AI-2 QS mod)
COc1ccc(Cl)cc1NC(=O)CN(C)C(=O)c1ccc(OCc2ccccc2)c(OC)c1	none
C[C@@H]1CN([C@H](C)CO)C(=O)c2cc(NC(=O)Nc3ccc(C(F)(F)F)cc3)ccc2O[C@H]1CN(C)S(=O)(=O)c1ccc(Cl)cc1	NR3A LBD binder 19.4 (no result: AI-2 QS mod)
COc1cc(C2C3=C(COC3=O)OC(C)(C)Oc3cc4c(cc32)OCO4)cc(OC)c1OC (stereo unspecified)	none (no result: AHR activator, NTR1 agonist, SUMO Mot1 rescue, AI-2 QS mod)
CC(C)(C)C(=O)Nc1nnc([C@H]2C[C@H](O)[C@@H](CO)O2)s1	none (no result: NR3A LBD binder, AHR activator, NTR1 agonist, SUMO Mot1 rescue, AI-2 QS mod)
Cc1ccc(S(=O)(=O)Nc2csc(C)c2C(=O)O)cc1	none (no result: H9c2 protect)
CC[n+]1c(/C=C(/C)SC)sc2ccccc21	none
N#C/C(=C\c1ccc(OC(=O)c2ccc(Br)s2)cc1)c1nc2ccccc2[nH]1	NR3A LBD binder 26 (no result: NTR1 agonist, AI-2 QS mod)
CC1=CC(=C(C#N)C#N)C=C(C)N1CCN1CCN(C(=O)Nc2ccc(Cl)c(Cl)c2)CC1	NR3A LBD binder 18
O=C(CN1C(=O)NC2(CCCC2)C1=O)NCCc1ccc(F)cc1	none (no result: AI-2 QS mod)
COCCN(C(=O)c1ccc(N(C)S(=O)(=O)c2ccc(C)cc2)cc1)c1c(N)n(CC(C)C)c(=O)[nH]c1=O	none (no result: AHR activator, NTR1 agonist, SUMO Mot1 rescue, AI-2 QS mod)
Cc1cc(CCNC=O)c(C)c2c1oc1ccccc12	NR3A LBD binder 12.6 (no result: AHR activator, NTR1 agonist, SUMO Mot1 rescue, AI-2 QS mod)
Cc1ccccc1-c1nc(CS(=O)CC(=O)NCCc2ccc(Cl)cc2)c(C)o1 (stereo unspecified)	NR3A LBD binder 488.6
O=C(Nc1cccc(F)c1)c1ccc(-c2ccccc2Cl)o1	AHR activator 50
CC(=O)Nc1ccc2nc(NC(=O)COc3ccccc3Cl)sc2c1	NR3A LBD binder 20
COc1ccc(Cc2c(-c3cccc(Br)c3)nc3ccc(Br)cn23)c(C)c1	none (no result: NR3A LBD binder, AHR activator, NTR1 agonist, SUMO Mot1 rescue, AI-2 QS mod)
O=C(NC(Cc1ccccc1)C(=O)O)OCc1ccccc1 (stereo unspecified)	none
COc1cc2c(cc1NC(=S)NC(=O)/C=C/c1ccco1)oc1ccccc12	none
CC(C)(C)C1CCC2(CC1)C(C#N)=C(SCC(=O)Nc1ccccc1)NC(=O)C2C#N (stereo unspecified)	NR3A LBD binder 21
O=C1NC(=O)C(CC(=O)N(Cc2ccco2)C2(C(=O)NC3CCCC3)CCCCC2)N1 (stereo unspecified)	none
O=C(NCCOc1ccccc1)c1cc(C(=O)NCCOc2ccccc2)cc([N+](=O)[O-])c1	AI-2 QS mod -97
O=C(NC1CC1)C1=C[C@@H](c2c[nH]c3ccccc23)C[C@@H](OCCCCO)O1	AHR activator 65
CC(C)COC(=O)NCCOC(=O)Nc1cccc(Cl)c1	none
Nc1c(Br)cc2c([nH]c(=O)c3ccccc32)c1Br	none (no result: AHR activator, NTR1 agonist, SUMO Mot1 rescue, AI-2 QS mod)
Cc1ncc(CO)c2cc(C(=O)Nc3ccccc3Cl)c(=Nc3cccc(C(N)=O)c3)oc12	H9c2 protect 61
C=C1N(c2ccc(Cl)cc2)C(=O)OC1(C)C	none
O=C(/C(=C/O)N=Nc1ccc(Cl)cc1)c1ccncc1	AHR activator 72.7
Cc1ccc(CNC(=O)c2nnn(CC(=O)Nc3cc(C)cc(C)c3)c2N)cc1	NR3A LBD binder 20.2
CC(C)(C)c1cc(NC(=O)C2(C)CCN2C(=O)C2(c3ccccc3)CC2)no1 (stereo unspecified)	none (no result: NR3A LBD binder, AHR activator, NTR1 agonist, SUMO Mot1 rescue, AI-2 QS mod)
Cc1c(Cl)c([N+](=O)[O-])nn1CC(=O)N1CCCC1	none
COc1cc(Cl)ccc1OCc1cc(C(=O)NCCCN2CCCC2=O)no1	none
COc1cc(S(=O)(=O)Nc2ccc(C)cc2)ccc1N=Cc1c(C)[nH]n(-c2ccccc2)c1=O	NR3A LBD binder 26
O=C(Nc1ccc(-c2cn3ccsc3n2)cc1)c1ccc(F)c(S(=O)(=O)N2CCOCC2)c1	NR3A LBD binder 25.2
CCn1c(SCC(=O)N2CCN(c3ccccc3)CC2)nc2c(c1=O)SC(C)C2 (stereo unspecified)	H9c2 protect 58.5
c1cncc(N=c2scc(-c3cccc4ccccc34)n2CCCn2ccnc2)c1	AHR activator 55.7
O=C(Nc1ccc(Br)cc1)c1ccc(F)c(S(=O)(=O)NCc2cccs2)c1	NR3A LBD binder 18
COc1cc(/C=C2/SC(=Nc3ccc(O)cc3)NC2=O)ccc1O	NR3A LBD binder 27.0
Brc1ccc(-c2csc(N3CCc4ccccc4C3)n2)cc1	none
CCC(C)NS(=O)(=O)c1ccc(NC(=O)C(Sc2ccccc2)c2ccccc2)cc1 (stereo unspecified)	NR3A LBD binder 13
COc1ccc(NC(=O)c2ccc(-c3ccc(C)c4ccccc34)o2)cc1	none
Cc1[nH]n(-c2ncc(-c3ccccc3)s2)c(=O)c1C(c1ccc(Cl)cc1)C(C#N)C#N (stereo unspecified)	NR3A LBD binder 12.5
COc1ccccc1NC(=O)C(C)OC(=O)Cc1n[nH]c(=O)c2ccccc12 (stereo unspecified)	H9c2 protect 66
CC(=O)Nc1nc(-c2ccc3ccccc3c2)cs1	none
Cn1c(=O)c(C(=O)Nc2ncccc2O)c(O)c2ccccc21	AHR activator 77
CCc1nnc(NC(=O)CN2CCN(Cc3ccc(F)cc3)CC2)s1	none
COc1ccc(NC(=O)c2sc(=O)n(Cc3ccccc3C#N)c2C)cc1OC	none (no result: NR3A LBD binder, AHR activator, NTR1 agonist, SUMO Mot1 rescue, AI-2 QS mod)
O=C1CN(CC(=O)NC2CCCc3ccccc32)CCN1 (stereo unspecified)	none
O=c1c2[nH]c3ccccc3c2ncn1CCN1CCCCC1	AHR activator 72
CC/C(C)=N\N=C\c1c(O)n(CC)c2cc(C3=NNC(=O)CC3)ccc12	H9c2 protect 61
Cc1nc(S(=O)(=O)c2ccc(Cl)cc2)c(N(C)C)o1	none
Cc1nn(CC(=O)Nc2c(F)c(F)cc(F)c2F)c(=O)c2cccn12	none
CN(C)c1ccc(NC(=O)c2ccc(Cn3cc([N+](=O)[O-])cn3)cc2)cc1	AHR activator 71
CCOP(=O)(OCC)c1nc(-c2cccc3ccccc23)oc1NCCc1ccc(OC)cc1	NR3A LBD binder 16
CCOc1ccc(CCNC(=O)COC(=O)c2n[nH]c3ccccc23)cc1OCC	none (no result: NR3A LBD binder, AHR activator, NTR1 agonist, SUMO Mot1 rescue, AI-2 QS mod)
Cc1nc(SCC(=O)N2CCCCC2)c2c(C)c(C)sc2n1	SUMO Mot1 rescue 309.5

Compound activity (PubChem BioAssay)
